# Laboratory results published in PubChem BioAssay AID1851 (National Center for Advancing Translational Sciences (NCATS), 2009).
# The campaign covered roughly 16,000 compounds. About 5,800 (36%) were called active. Inconclusive results (about 23%) are left out. Calls come from the whole dose curve; as a rule, active = well fitted curve in the direction sought with a large enough effect; inconclusive = small, poorly fitted or top-dose-only effect, or effect the other way; inactive = no such curve, though single readings can be large or run the other way. The list shows a part of the results.
# Target: Cytochrome P450 2C19 (Homo sapiens) (UniProt P33261)
# Sequence (P33261 whole entry, looked up): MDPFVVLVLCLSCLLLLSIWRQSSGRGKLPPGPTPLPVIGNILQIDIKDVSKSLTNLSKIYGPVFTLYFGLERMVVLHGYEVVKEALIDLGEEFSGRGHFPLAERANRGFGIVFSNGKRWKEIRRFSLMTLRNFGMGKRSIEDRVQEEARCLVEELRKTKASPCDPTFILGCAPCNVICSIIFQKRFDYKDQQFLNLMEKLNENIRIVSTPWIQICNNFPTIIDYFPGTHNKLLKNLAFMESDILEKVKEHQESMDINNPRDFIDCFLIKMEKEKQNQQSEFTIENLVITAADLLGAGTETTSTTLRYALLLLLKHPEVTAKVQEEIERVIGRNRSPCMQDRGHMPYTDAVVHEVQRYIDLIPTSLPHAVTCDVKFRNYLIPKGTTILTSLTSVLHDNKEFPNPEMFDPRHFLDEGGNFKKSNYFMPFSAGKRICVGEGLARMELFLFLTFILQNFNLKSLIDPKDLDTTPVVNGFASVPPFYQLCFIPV
# Test: Cytochrome panel assay with activity outcomes
# Settings: recombinant CYP, pro-luciferin dealkylation, luminescence, p450-cyp2c19; series mostly up to 57.1 µM; activity, negative = inhibition: at the top concentration
# % is set by controls: 0 for no effect and ±100 for the full control effect.
Compound,AC50,"activity, negative = inhibition"
O=C(Nc1ccccc1C(=O)O)c1ccc2ccccc2n1,,-22.5% (inactive)
COC(=O)CCSc1cc([N+](=O)[O-])cc2c1c(C1OCCS1)nn2-c1ccccc1 (stereo unspecified),25.1 µM (active),
CCCCNC(=O)NS(=O)(=O)c1ccc(C)cc1,,24.1% [at 25.6 µM] (inactive)
O=C(COc1ccc(-c2ccccc2)cc1)N/N=C/c1ccccc1Br,2.51 µM (active),
COc1ccc(CCNC[C@H](O)c2ccc(O)cc2)cc1OC,,13.4% (inactive)
FC(F)(F)c1nnc2c(Sc3ccccc3)nc3ccc(Cl)cc3n12,1.41 µM (active),
CCOC(=O)C1=C(CSc2nc(-c3ccccc3)ccc2C#N)OC(N)=C(C#N)C1c1ccc(OC)cc1 (stereo unspecified),2.82 µM (active),
CCOC(=O)c1cnc(-c2ccccc2)nc1Oc1ccccc1,14.1 µM (active),
Cc1nn(-c2ccccc2)c(Cl)c1/C=N/NC(=O)c1ccco1,15.8 µM (active),
Cc1cc(Cl)ccc1Oc1ncc(-c2ccc(Cl)cc2)cn1,2.51 µM (active),
O=C(Nc1ccccc1)N1CCSc2cc(Cl)ccc21,0.794 µM (active),
C[N+](C)(C)c1cc2c(nn1)Nc1ccccc1S2,,-41.4% [at 11.4 µM] (inactive)
COc1ccc(OC)c(NC(=O)C(CC(=O)O)NCc2ccco2)c1 (stereo unspecified),,-7.23% (inactive)
CCN(CC)CCN1c2ccccc2Sc2ccc3ccccc3c21,1 µM (active),
COc1ccc(-n2c(=O)cnc3cnc(OC)nc32)cc1,,8.17% (inactive)
CCCCN1CCC(n2c(=O)[nH]c3ccccc32)CC1,,26.7% (inactive)
COC(=O)c1ccc(CSc2nc3cc(Cl)ccc3s2)o1,3.16 µM (active),
Cc1cccc(NC(=S)NNC(=O)CC(C)O)c1C (stereo unspecified),,-0.296% (inactive)
O=[N+]([O-])c1ccc(-c2cnc(SCc3ccccc3Cl)[nH]2)cc1,2.24 µM (active),
O=C(O)c1ccc(CNCc2ccccc2)cc1,,-4.75% [at 11.4 µM] (inactive)
CC[C@](N)(C(=O)O)C(C)C,,31.3% [at 11.4 µM] (inactive)
CCN(CC)CCOc1ccc(Cc2ccccc2)cc1,15.8 µM (active),
O=c1[nH]c(=O)n(Cc2ccco2)c2c1C(C(F)(F)F)(C(F)(F)F)N=C(CCC1CCCCC1)N2,,-14.8% (inactive)
CCSc1nc2sc3c(c2c(=O)[nH]1)CC(C)(CC)OC3 (stereo unspecified),,-6.25% (inactive)
Cc1[nH]nc(-c2ccc(O)cc2O)c1-c1ccc(Cl)cc1,0.282 µM (active),
CCn1nc(C)c(NC(=O)/C=C/c2cnn(C)c2C)c1C,,0.913% (inactive)
